Laboratory results taken from PubChem BioAssay AID485317 (Broad Institute, 2010).
In all, about 290,000 compounds went through this assay and about 11,000 (3.8%) were called active. This excerpt belongs to a sample that is enriched for actives. Values without a mark were called inactive.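 How the source made its calls: active means mean replicate inhibition above about 79%, with every replicate also reaching it (limit read from the data); inconclusive means only one of the two criteria met; inactive means mean below limit and not every replicate reaching it.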

These molecules were tested against FAD-linked sulfhydryl oxidase ALR (Homo sapiens) (UniProt P55789) (assay: ALR-catalysed DTT oxidation blockers – biochemical, H2O2 detection, HRP-luminol luminescence, single point, primary screen (AID 485317)). Details: purified ALR, hits give high values, concentration not given here.
Chain of FAD-linked sulfhydryl oxidase ALR (Homo sapiens) (P55789 whole entry, looked up): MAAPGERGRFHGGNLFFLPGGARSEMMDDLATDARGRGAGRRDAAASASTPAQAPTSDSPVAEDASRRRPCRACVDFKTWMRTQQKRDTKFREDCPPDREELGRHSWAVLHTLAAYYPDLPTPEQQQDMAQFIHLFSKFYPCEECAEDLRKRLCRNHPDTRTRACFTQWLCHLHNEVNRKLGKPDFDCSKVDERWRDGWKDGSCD

With `COc1ccc(N2CCC(N3CCN(C)C(CCO)C3)CC2)cc1` (centres undefined) as the molecule, how does the inhibition read?
Its inhibition is 86.4% (active).

`CN(C)/C=C1\C=C(c2ccccc2)OC1=O` was tested. Which inhibition did it give?
The inhibition was -9.29%.

With `O=c1[nH]nc(CSCc2ccccc2Cl)[nH]1` as the molecule, how does the inhibition read?
Its inhibition is -8.43%.

How did the inhibition turn out when `NCCCCCC(=O)N/N=C/c1ccc2nccnc2c1` was run?
Its inhibition is 0.997%.

How did the inhibition turn out when `CC(C)NC(=O)Nc1cccc2c1O[C@@H](CN(C)S(=O)(=O)c1ccc(F)cc1)[C@@H](C)CN([C@H](C)CO)C2=O` was run?
Its inhibition is -3.22%.

`CN=C(Nc1cccc(S(=O)(=O)N2CCOCC2)c1)c1ccccc1` was tested. Which inhibition did it give?
Its inhibition is -1.77%.

With `NS(=O)(=O)c1ccc(CCNC(=O)CN2C(=O)c3ccccc3S2(=O)=O)cc1` as the molecule, how does the inhibition read?
The inhibition was 20.2%.

Which inhibition does the source give for `Cc1ccsc1C(=O)N[C@@H](C)c1nnc2ccccn12` here?
The inhibition was -3.18%.

For `COc1ccc(S(=O)(=O)Nc2ccc3cn[nH]c3c2)cc1[N+](=O)[O-]`, which inhibition is on record?
Its inhibition is -7.76%.

Which inhibition does the source give for `O=C1CCCCN1CCCC(=O)N1CCCC(Nc2ccc(F)cc2)C1` (centres undefined) here?
Its inhibition is 17.9%.

How did the inhibition turn out when `O=C(Nc1nc(-c2cccnc2)cs1)c1ccccc1F` was run?
The inhibition was 1.15%.

With `N#C/C(=C(/O)Cc1cccc2ccccc12)c1nc2ccccc2s1` as the molecule, how does the inhibition read?
Its inhibition is 4.12%.

`Cc1nc2ccc(NC(=O)c3cccc(S(=O)(=O)N4CCOCC4)c3)cc2s1` was tested. Which inhibition did it give?
The inhibition was -4.99%.

Which inhibition does the source give for `O=C(NCC1(N2CCCCC2)CCCCC1)c1ccc(NS(=O)(=O)c2ccc(F)cc2)cc1` here?
The inhibition was 7.5%.

With `Cc1cccc(NC(=O)CN2C(=O)c3ccccc3C2=O)c1C` as the molecule, how does the inhibition read?
The inhibition was 2.16%.

`CC1(C)OC(=O)C(=CSc2ccc(C(C)(C)C)cc2)C(=O)O1` was tested. Which inhibition did it give?
Its inhibition is 97.7% (active).

How did the inhibition turn out when `Cc1csc(NC(=O)c2ccc(C)s2)n1` was run?
Its inhibition is 27.4%.

Which inhibition does the source give for `COc1ccccc1CNC(=O)c1ccc(Cl)c(S(=O)(=O)N2CCCC2)c1` here?
Its inhibition is -3.23%.

For `Cc1nn(C)c(C)c1NS(=O)(=O)c1ccc(OC(F)(F)F)cc1`, which inhibition is on record?
The inhibition was -3.04%.

`COc1ccc(OC)c(Nc2nc(-c3ccc(O)c(O)c3)cs2)c1` was tested. Which inhibition did it give?
Its inhibition is 94.7% (active).

With `Cc1ccc(NNC(=O)c2cccs2)cc1Cl` as the molecule, how does the inhibition read?
Its inhibition is 2.62%.

For `O=C(CN1CCN(c2ccccn2)CC1)Nc1ccc(Br)cc1`, which inhibition is on record?
The inhibition was -8.03%.

Which inhibition does the source give for `CC1CCN(C2=NC(=O)/C(=C/c3ccc(O)cc3)S2)CC1` here?
The inhibition was 98.6% (active).

`O=c1c2c(nc3n1CCCCC3)sc1c(O)cccc12` was tested. Which inhibition did it give?
Its inhibition is 94.5% (active).

For `CC(Oc1ccc(F)cc1)C(=O)Nc1cc(S(=O)(=O)N2CCOCC2)ccc1N1CCN(C)CC1` (centres undefined), which inhibition is on record?
Its inhibition is 24.9%.

With `Nc1scc(-c2ccncc2)c1Cl` as the molecule, how does the inhibition read?
Its inhibition is 98.8% (active).

For `COc1ccc([N+](=O)[O-])cc1-c1nc2ccccc2nc1-c1ccccc1`, which inhibition is on record?
Its inhibition is -10.3%.

For `COc1ccccc1C(=O)NC(=O)COC(=O)c1ccco1`, which inhibition is on record?
Its inhibition is -0.0405%.

Which inhibition does the source give for `CN(Cc1ccccc1)C(=O)CCc1ccccc1` here?
The inhibition was 26.4%.

`CS(=O)(=O)Nc1ccccc1C(=O)OCC(=O)NC1CC1` was tested. Which inhibition did it give?
Its inhibition is -5.36%.

Which inhibition does the source give for `CCCCCCCN=C(C)c1ccccc1O` here?
The inhibition was -17.6%.

`COc1cc(/C=N\NC(=O)CNC(=O)c2cccc([N+](=O)[O-])c2)ccc1O` was tested. Which inhibition did it give?
The inhibition was 98.6% (active).

How did the inhibition turn out when `Cc1ccc2nnn(Cc3cccc(C(C)(C)C)c3O)c2c1` was run?
The inhibition was 14.7%.

With `CC1(C)CC[C@]2(C(=O)O)CC[C@]3(C)C(=CCC4[C@@]5(C)CC[C@H](O)C(C)(C)C5[C@H](O)C[C@]43C)[C@@H]2C1` (some centres undefined) as the molecule, how does the inhibition read?
Its inhibition is -9.76%.

Which inhibition does the source give for `COc1ccc(Cl)cc1CSc1ncn[nH]1` here?
The inhibition was 3.36%.

How did the inhibition turn out when `COC(=O)CN1C(=O)C(O)=C(C(C)=O)C1c1ccc([N+](=O)[O-])cc1` (centres undefined) was run?
The inhibition was -8.67%.

Which inhibition does the source give for `COc1ccc(OC)c(/C=C/C(=O)c2ccc3c(c2)OCO3)c1` here?
The inhibition was 3.84%.

How did the inhibition turn out when `O=C(O)c1ccccc1CSc1nc2ccccc2s1` was run?
The inhibition was 98.5% (active).

`C[C@H](CO)N1C[C@H](C)[C@@H](CN(C)C(=O)NC2CCCCC2)Oc2ccc(NC(=O)c3ccncc3)cc2C1=O` was tested. Which inhibition did it give?
Its inhibition is -4.41%.

For `Cc1ccc(C(=O)OCC(=O)NCc2cc(C)c(O)c(C)c2)cc1S(=O)(=O)N1CCCCC1`, which inhibition is on record?
Its inhibition is 14.9%.

Which inhibition does the source give for `COc1ccc(Cl)cc1NC(=O)CCN1CCOCC1` here?
Its inhibition is -5.1%.

`COc1ccc2c(CC(=O)NNC(=O)c3ccccc3F)coc2c1` was tested. Which inhibition did it give?
Its inhibition is -9.32%.

How did the inhibition turn out when `O=C(CNC(=O)c1n[nH]c2ccccc12)Nc1cc(Cl)ccc1Cl` was run?
The inhibition was -1.04%.

Which inhibition does the source give for `Cc1cccc(C(=O)Nc2ccc3c(c2)C(=O)N(CC(C)C)C3=O)c1` here?
Its inhibition is -20.8%.

`CSc1ncc(Cl)c(C(=O)Nc2cc(C)ccc2C)n1` was tested. Which inhibition did it give?
Its inhibition is -2.22%.

Which inhibition does the source give for `COc1cccc2sc(Nc3nc(C)c(C(C)=O)s3)nc12` here?
The inhibition was 32.7%.

With `O=C(/C=C/c1ccccc1)Oc1coc(CSc2ncccn2)cc1=O` as the molecule, how does the inhibition read?
Its inhibition is 97.4% (active).

Which inhibition does the source give for `c1nnc2c3c4c(sc3ncn12)CCC4` here?
Its inhibition is 45.2%.

`CCSC1=NCCN1S(=O)(=O)c1ccc(F)cc1` was tested. Which inhibition did it give?
Its inhibition is -3.09%.

Which inhibition does the source give for `CN(C)c1ccc(-n2cccc2/C=C2/SC(=Nc3ccc(F)cc3)NC2=O)cc1` here?
The inhibition was -13.8%.

For `S=c1[nH]nc(Nc2ccccc2)s1`, which inhibition is on record?
Its inhibition is 98.6% (active).

With `COc1ccc(C2=NN(c3ccccc3)C(c3cccs3)C2)cc1` (centres undefined) as the molecule, how does the inhibition read?
Its inhibition is -4.89%.

`N=C(N)SCc1cccc2ccccc12` was tested. Which inhibition did it give?
The inhibition was 99.3% (active).

With `CN1C=CC=C/C1=C1\SC(=S)N(Cc2ccccc2)C1=O` as the molecule, how does the inhibition read?
The inhibition was -1.3%.

How did the inhibition turn out when `CCCCCOc1ccc(CSC2=NCCN2)cc1[N+](=O)[O-]` was run?
The inhibition was 98.8% (active).

For `Cc1nc2ccccc2c(=O)n1-c1ccc(F)c(NC(=O)c2cccs2)c1`, which inhibition is on record?
The inhibition was -7.89%.

For `CC(OC(=O)c1ccc(-n2cnnn2)cc1)C(=O)NCc1ccccc1` (centres undefined), which inhibition is on record?
The inhibition was 0.686%.

`Cc1cccc(C)c1-n1c(C)cc(/C=C2\C(=O)NN(c3ccccc3)C2=O)c1C` was tested. Which inhibition did it give?
Its inhibition is 21.8%.

`O=C(NCc1ccccc1)C1=C[C@@H](c2ccccc2)C[C@@H](OCCCCO)O1` was tested. Which inhibition did it give?
The inhibition was -16.2%.

Which inhibition does the source give for `Oc1ccc(-c2nnc(Nc3ccccc3)c3ccccc23)cc1` here?
Its inhibition is 98.8% (active).

For `Cc1cc(C)n(-c2ccc(C(=O)O)cc2[N+](=O)[O-])n1`, which inhibition is on record?
The inhibition was -3.49%.

How did the inhibition turn out when `CCCC(=O)Nc1ncnc2c1ncn2[C@@H]1O[C@@H]2OP(=O)(O)OC[C@H]2[C@H]1OC(=O)CCC` was run?
The inhibition was -3.4%.

How did the inhibition turn out when `Cc1ccccc1C(=O)Nc1ccc(N2CCCCCC2)cc1` was run?
The inhibition was 68.7%.

Which inhibition does the source give for `COc1ccccc1C(=O)NC(CCSC)C(=O)N1CCN(C/C=C/c2ccccc2)CC1` (centres undefined) here?
Its inhibition is -15.9%.

With `Cc1cc(C(=O)OC(C)C(=O)NC2CCCCC2C)c(C)o1` (centres undefined) as the molecule, how does the inhibition read?
Its inhibition is 2.82%.

How did the inhibition turn out when `Cc1cccc(C(=O)NNC(=O)c2cccc([N+](=O)[O-])c2)c1` was run?
The inhibition was 2.77%.

`COc1ccc(C(CNC(=O)c2ccc(NS(=O)(=O)c3ccc(F)c(C)c3)cc2)N(C)C)cc1` (centres undefined) was tested. Which inhibition did it give?
Its inhibition is -5.64%.

`COc1ccc(/C=C2/SC(=O)N(CCCCCC(=O)Nc3ccccc3C(=O)O)C2=S)cc1` was tested. Which inhibition did it give?
The inhibition was 98.9% (active).

With `CCC(CO)Oc1cc(NC(=O)c2cccc3ccccc23)c2ncn(C(C)C)c2c1` (centres undefined) as the molecule, how does the inhibition read?
The inhibition was -21.2%.

For `COc1cccc(N2CC(NS(=O)(=O)c3ccc(Cl)cc3)CC2=O)c1` (centres undefined), which inhibition is on record?
Its inhibition is -2.83%.

Which inhibition does the source give for `COc1ccccc1N1N=C(c2cccs2)CC1c1ccccc1` (centres undefined) here?
The inhibition was 97.2% (active).

Which inhibition does the source give for `COc1cc(C(C)=O)ccc1OC(C)C(=O)Nc1ccc(S(=O)(=O)N2CCCC2)cc1` (centres undefined) here?
The inhibition was -9.52%.

Which inhibition does the source give for `CN1CCN(C(=O)c2ccc(-c3ccc(Br)cc3)o2)CC1` here?
Its inhibition is 6.66%.

For `O=C(CCC(=O)c1ccccc1)NCc1cccc(C(F)(F)F)c1`, which inhibition is on record?
The inhibition was -5.12%.

`CN(CC(=O)Nc1cccc(F)c1)C(=O)C1CC(=O)N(CCc2ccccc2)C1` (centres undefined) was tested. Which inhibition did it give?
Its inhibition is -3.35%.

Which inhibition does the source give for `Cc1cccc(C(C)C)c1NC(=O)COC(=O)C1CC(=O)N(Cc2ccccc2)C1` (centres undefined) here?
The inhibition was -1.43%.

How did the inhibition turn out when `S=C(Nc1ccc(Br)cc1)NC1CCN(Cc2ccccc2)CC1` was run?
Its inhibition is 17%.

For `CC1CCC(NC(=O)CNC(=O)c2ccc3ccccc3c2)CC1` (centres undefined), which inhibition is on record?
Its inhibition is -7.47%.

With `N#Cc1c(-c2ccccc2)nc(SCc2ccc([N+](=O)[O-])cc2)[nH]c1=O` as the molecule, how does the inhibition read?
Its inhibition is 99.5% (active).

With `COc1cc(-c2nn3c(-c4cccc(C)c4)nnc3s2)cc(OC)c1OC` as the molecule, how does the inhibition read?
Its inhibition is 1.6%.

`Cc1nc(SCC(=O)c2ccccc2)c([N+](=O)[O-])[nH]1` was tested. Which inhibition did it give?
The inhibition was 97.8% (active).

How did the inhibition turn out when `Cc1ccc(CNC(=O)CC(NC(=O)c2ccccc2)c2ccccc2)cc1` (centres undefined) was run?
Its inhibition is 1.43%.

How did the inhibition turn out when `Cc1cc(C(=O)CCC(=O)NNC(=O)c2ccccc2O)c(C)s1` was run?
Its inhibition is 8.1%.

How did the inhibition turn out when `O=C1CCCC(O)=C1N=Nc1ccc2ncsc2c1` was run?
The inhibition was 97.4% (active).

Which inhibition does the source give for `O=C(OCC(=O)N1CCN(C(=O)c2ccco2)CC1)c1c(Cl)cccc1Cl` here?
The inhibition was -7.05%.

Which inhibition does the source give for `COc1cccc(-c2nn(-c3ccccc3)cc2/C=C(\C#N)C(=O)NCCCn2ccnc2)c1` here?
The inhibition was -6.12%.

For `COc1ccc(-c2csc(NC3OC(=O)c4ccccc43)n2)cc1` (centres undefined), which inhibition is on record?
Its inhibition is 22.4%.

`Cc1[nH]c2ccccc2c1SCC(=O)Nc1nccs1` was tested. Which inhibition did it give?
The inhibition was 97.1% (active).

For `O=C(N[C@@H]1C/C=C\C[C@@H](CC(=O)N(CCO)Cc2ccccc2)C(=O)N[C@H](Cc2ccccc2)COC1=O)OCC1c2ccccc2-c2ccccc21`, which inhibition is on record?
Its inhibition is 5.13%.

Which inhibition does the source give for `CCN(CCCNC(=O)c1ccc2c(c1)NC(=O)CN2C)c1cccc(C)c1` here?
Its inhibition is 94.3% (active).

Which inhibition does the source give for `CC(=O)Nc1ccc(SC[C@H](Cc2ccccc2)N2CC[C@@H](C)CCC2=O)cc1` here?
The inhibition was 97.9% (active).

With `CN(C)c1ccc(/C=N\S(=O)(=O)c2ccccc2)cc1` as the molecule, how does the inhibition read?
Its inhibition is 0.19%.

`Cc1ccc(O)c(CNc2nc3ccccc3n2C)c1` was tested. Which inhibition did it give?
The inhibition was 90.7% (active).

How did the inhibition turn out when `COc1ccccc1C1=CC(=O)C[C@H](c2ccc(F)cc2)C1` was run?
Its inhibition is -1.43%.
